# According to paper PMC7862700, “An all-to-all approach to the identification of sequence-specific readers for epigenetic DNA modifications on cytosine”:
# Experiments:
# Experiment in all cases: DAPPL (digital affinity profiling via proximity ligation, sequencing); 10 mM Tris-HCl pH 7.5, 50 mM NaCl, 1 mM DTT, 4% glycerol, room temperature, 30 min; GST-TFs on glutathione beads, 16-mer random dsDNA library, 0.1% formaldehyde crosslink after washing; high values mean tight binding
# Conditions in all cases: protein: recombinant; tags: N-terminal GST; dsDNA, one strand shown
# FLI1 = target: T1, FLI1 (Homo sapiens, UniProt Q01543 1-452)
# T1 sequence: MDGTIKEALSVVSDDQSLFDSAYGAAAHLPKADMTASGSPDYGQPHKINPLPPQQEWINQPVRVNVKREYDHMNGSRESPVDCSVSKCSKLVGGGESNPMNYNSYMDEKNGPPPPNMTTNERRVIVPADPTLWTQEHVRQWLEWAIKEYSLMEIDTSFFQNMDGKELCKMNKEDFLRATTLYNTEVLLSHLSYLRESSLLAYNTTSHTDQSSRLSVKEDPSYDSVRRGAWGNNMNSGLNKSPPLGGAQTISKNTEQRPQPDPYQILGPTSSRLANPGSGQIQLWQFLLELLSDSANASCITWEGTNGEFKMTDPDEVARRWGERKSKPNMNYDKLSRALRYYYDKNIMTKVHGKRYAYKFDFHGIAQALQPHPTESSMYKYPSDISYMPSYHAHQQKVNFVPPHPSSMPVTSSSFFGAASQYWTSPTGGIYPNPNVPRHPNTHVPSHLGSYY
# In short: (§1)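 Binding signal is each hexamer's read frequency for a factor divided by its frequency in the tag-only sample. The factors were GST-fused human transcription factors from yeast, captured on glutathione beads, DNA-barcoded and pooled with that sample. Pools were incubated with 200 nmole of a random double-stranded 16-mer DNA library in Tris/NaCl/DTT/glycerol buffer at room temperature for 30 min, then washed, crosslinked with 0.1% formaldehyde, proximity-ligated with BsaI/T4 ligase (1 h, 37 °C), PCR-amplified and sequenced on an Illumina NextSeq500.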
# ELK1 = target: T2, ELK1 (Homo sapiens, UniProt P19419 1-428)
# T2 sequence: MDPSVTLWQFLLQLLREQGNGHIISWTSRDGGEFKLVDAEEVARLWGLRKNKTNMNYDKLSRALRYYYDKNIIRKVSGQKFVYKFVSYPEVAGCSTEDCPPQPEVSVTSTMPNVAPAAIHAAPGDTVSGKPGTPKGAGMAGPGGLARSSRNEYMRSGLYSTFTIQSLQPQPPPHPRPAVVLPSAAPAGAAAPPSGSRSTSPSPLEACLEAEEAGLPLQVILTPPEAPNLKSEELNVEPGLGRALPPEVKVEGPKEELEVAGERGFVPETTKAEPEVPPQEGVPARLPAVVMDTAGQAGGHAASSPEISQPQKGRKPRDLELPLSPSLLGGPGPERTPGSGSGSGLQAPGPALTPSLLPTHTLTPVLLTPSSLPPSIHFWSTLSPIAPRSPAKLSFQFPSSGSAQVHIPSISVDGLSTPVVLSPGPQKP
# In short: as §1
# GABPA = target: T3, GABPA (Homo sapiens, UniProt Q06546 1-454)
# T3 sequence: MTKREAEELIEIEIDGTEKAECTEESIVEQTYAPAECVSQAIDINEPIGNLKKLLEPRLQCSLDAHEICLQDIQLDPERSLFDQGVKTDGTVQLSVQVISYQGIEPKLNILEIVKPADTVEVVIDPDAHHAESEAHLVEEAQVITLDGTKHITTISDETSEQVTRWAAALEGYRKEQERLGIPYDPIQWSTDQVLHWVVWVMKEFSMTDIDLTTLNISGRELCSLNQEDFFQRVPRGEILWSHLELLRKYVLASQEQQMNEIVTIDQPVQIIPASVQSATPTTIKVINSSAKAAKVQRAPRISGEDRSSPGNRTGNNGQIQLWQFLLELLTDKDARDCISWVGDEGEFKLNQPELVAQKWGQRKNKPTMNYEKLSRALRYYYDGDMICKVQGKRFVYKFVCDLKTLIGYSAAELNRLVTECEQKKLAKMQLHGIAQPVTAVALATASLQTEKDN
# In short: as §1
# ERG = target: T4, ERG (Homo sapiens, UniProt P11308 1-479)
# T4 sequence: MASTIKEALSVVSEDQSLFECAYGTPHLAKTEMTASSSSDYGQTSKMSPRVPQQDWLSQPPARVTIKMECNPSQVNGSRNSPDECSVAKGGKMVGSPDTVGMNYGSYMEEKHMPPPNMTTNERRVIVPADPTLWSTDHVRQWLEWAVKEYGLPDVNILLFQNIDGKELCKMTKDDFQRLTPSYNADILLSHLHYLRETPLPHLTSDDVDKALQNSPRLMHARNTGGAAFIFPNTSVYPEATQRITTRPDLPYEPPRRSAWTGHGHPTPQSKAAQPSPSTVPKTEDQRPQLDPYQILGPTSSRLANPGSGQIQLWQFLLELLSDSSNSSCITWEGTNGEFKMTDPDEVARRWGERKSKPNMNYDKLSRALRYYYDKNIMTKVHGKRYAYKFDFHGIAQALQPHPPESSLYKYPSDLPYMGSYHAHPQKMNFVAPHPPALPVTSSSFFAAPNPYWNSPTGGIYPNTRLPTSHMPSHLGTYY
# In short: as §1
# ELF1 = ELF1 (Homo sapiens, UniProt P32519 1-619)
# Chain of ELF1 (P32519 whole entry): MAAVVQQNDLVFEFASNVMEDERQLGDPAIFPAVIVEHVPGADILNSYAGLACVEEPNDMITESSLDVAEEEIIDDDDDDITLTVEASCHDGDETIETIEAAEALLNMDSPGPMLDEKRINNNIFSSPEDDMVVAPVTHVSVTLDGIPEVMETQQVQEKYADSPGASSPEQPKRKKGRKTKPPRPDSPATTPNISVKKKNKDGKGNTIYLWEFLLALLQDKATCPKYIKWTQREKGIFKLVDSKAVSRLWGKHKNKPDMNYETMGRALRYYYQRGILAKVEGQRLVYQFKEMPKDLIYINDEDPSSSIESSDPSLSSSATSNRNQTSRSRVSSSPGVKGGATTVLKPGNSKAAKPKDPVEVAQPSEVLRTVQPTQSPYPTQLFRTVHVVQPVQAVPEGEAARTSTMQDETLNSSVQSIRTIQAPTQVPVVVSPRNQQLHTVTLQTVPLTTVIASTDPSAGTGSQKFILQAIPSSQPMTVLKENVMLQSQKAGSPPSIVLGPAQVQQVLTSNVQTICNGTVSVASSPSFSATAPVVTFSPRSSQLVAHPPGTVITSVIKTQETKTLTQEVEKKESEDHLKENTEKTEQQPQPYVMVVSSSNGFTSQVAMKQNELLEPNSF
# In short: as §1
# EHF = target: T5, EHF (Homo sapiens, UniProt Q9NZC4 1-300)
# T5 sequence: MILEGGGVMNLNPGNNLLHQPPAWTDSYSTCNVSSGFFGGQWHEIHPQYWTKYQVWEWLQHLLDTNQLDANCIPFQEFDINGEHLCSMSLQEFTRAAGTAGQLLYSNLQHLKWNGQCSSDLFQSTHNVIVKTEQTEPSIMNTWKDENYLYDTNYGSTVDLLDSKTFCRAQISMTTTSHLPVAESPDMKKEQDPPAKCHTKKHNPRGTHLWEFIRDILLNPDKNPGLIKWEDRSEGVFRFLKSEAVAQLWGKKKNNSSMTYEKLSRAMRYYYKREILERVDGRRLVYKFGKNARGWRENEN
# In short: as §1
# SPI1 = SPI1 (Homo sapiens, UniProt P17947 1-270)
# In short: as §1
# SPIB = SPIB (Homo sapiens, UniProt Q01892 1-262)
# Chain of SPIB (Q01892 whole entry): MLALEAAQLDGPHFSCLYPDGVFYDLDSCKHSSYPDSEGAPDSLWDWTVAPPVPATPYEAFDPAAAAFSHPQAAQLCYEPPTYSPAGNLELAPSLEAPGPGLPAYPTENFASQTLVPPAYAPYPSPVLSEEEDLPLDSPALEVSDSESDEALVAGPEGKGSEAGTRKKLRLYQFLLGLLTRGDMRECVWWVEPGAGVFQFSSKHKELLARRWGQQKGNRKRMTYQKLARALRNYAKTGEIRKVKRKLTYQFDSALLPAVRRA
# In short: as §1
# ELK3 = target: T6, ELK3 (Homo sapiens, UniProt P41970 1-407)
# T6 sequence: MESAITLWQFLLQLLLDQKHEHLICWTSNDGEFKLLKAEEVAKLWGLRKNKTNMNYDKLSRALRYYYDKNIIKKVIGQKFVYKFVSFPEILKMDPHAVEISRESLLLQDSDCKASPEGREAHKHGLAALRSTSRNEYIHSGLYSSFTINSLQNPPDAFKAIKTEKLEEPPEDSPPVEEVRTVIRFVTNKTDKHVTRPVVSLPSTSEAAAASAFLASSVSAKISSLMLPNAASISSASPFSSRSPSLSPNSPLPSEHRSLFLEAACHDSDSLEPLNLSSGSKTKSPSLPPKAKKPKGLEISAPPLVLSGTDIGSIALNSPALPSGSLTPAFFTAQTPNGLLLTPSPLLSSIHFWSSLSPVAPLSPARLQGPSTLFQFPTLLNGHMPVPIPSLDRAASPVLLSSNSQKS
# In short: as §1
sequence,measurement,setting,value
GGAATT,binding signal,FLI1,"1.14 fold enrichment (6-mer frequency, TF over GST control)"
same,binding signal,ELK1,"1.1 fold enrichment (6-mer frequency, TF over GST control)"
same,binding signal,GABPA,"1 fold enrichment (6-mer frequency, TF over GST control)"
same,binding signal,ERG,"1.12 fold enrichment (6-mer frequency, TF over GST control)"
same,binding signal,ELF1,"1.07 fold enrichment (6-mer frequency, TF over GST control)"
same,binding signal,EHF,"1.24 fold enrichment (6-mer frequency, TF over GST control)"
same,binding signal,SPI1,"1.16 fold enrichment (6-mer frequency, TF over GST control)"
same,binding signal,SPIB,"1.18 fold enrichment (6-mer frequency, TF over GST control)"
same,binding signal,ELK3,"1.24 fold enrichment (6-mer frequency, TF over GST control)"
